Bioassay records from PubChem BioAssay.
IP6K1 inhibitor – Primary qHTS assay for small molecule inhibitors of Inositol hexaphosphate kinase 1 (IP6K1). AID 1645851, 2021. activity change, % (series mostly up to about 58 µM). hit rate 0.81% among 140,000. Inositol hexakisphosphate kinase 1 (Homo sapiens), Q92551. IP6K1 kinase, ADP-Glo luminescence, 2 h; hits give low values; in the data active = activity change below about -25%
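ADP-Glo luminescence measures ADP made by human IP6K1 during a 2 h RT reaction with ATP/IP6 (mix at 1.3 mM/130 uM); top library doses 57.5 and 19.1 uM final.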
HEK cytotox – Cytotoxic Profiling in HEK 293 Cell Line of Diverse Libraries Using Quantitative High-Throughput Screening; HEK 293 viability, ATP luminescence (CellTiter-Glo), 48-72 h; Potency, µM (doses to about 115 µM), inactives show top-dose activity change, negative = cytotoxicity, most hits filed as inhibitors; hit rate 6.6% among 94,000; AID 1345083, 2018; note: potency is the fitted concentration of half-maximal effect; nearly all actives have a fitted effect of over 60% in size
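HEK 293 seeded at 250 cells/well receive compound via pintool. After 48 or 72 hr at 37 degree Celsius, 5% CO2 and 95% humidity, CellTiter-Glo is dispensed and luminescence read following 10 min at room temperature.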
NIH3T3 tox – Cytotoxic Profiling in NIH 3T3 Cell Line of Diverse Libraries Using Quantitative High-Throughput Screening | NIH 3T3 viability, CellTiter-Glo ATP luminescence, 48-72 h | hit rate 4.3% among 94,000 | AID 1345082, 2018 | Potency, µM (series often up to 96.7 µM), for inactives: at the highest dose activity change, negative = cytotoxicity, hits mostly inhibitors; note: potency is the fitted concentration of half-maximal effect; nearly all actives have a fitted effect of over 55% in size
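NIH 3T3 cells at 400 cells/well received 23 nL of compound by pintool and were incubated 48 or 72 h at 37 °C. Viability was read as ATP-coupled CellTiter-Glo luminescence.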
SNCA viab count – GF-AFC viability counterscreen for inhibitors of alpha-synuclein gene (SNCA) expression; HEK-293-SNCA-luc viability, GF-AFC fluorescence, 24 h; Potency, µM (titrated, usually from 57.1 µM), without a hit: at the highest dose activity change, negative = cytotoxicity, most hits filed as cytotoxic; hit rate 0.12% among 150,000;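 note: potency is the fitted concentration of half-maximal effect; 0% = DMSO-treated cells and -100% = medium-only wells without cells; nearly all actives have a fitted effect of over 30% in size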
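Cytotoxicity counterscreen: after 24 h compound treatment of genome-edited SNCA-luciferase HEK-293 cells, live-cell protease substrate GF-AFC read by fluorescence after 30 min; activity scaled between DMSO (0%) and medium-only (-100%), curves Hill-fitted.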
Luciferase inh – Firefly luciferase inhibition profiling of diverse chemical library using quantitative high-throughput screening | AID 1347043, 2019 | Luciferin 4-monooxygenase (Photinus pyralis), P08659 | purified P. pyralis luciferase, luminescence, biochemical | Potency, µM (doses to about 115 µM), usual class: inhibitors | hit rate 2.5% among 76,000; note: potency is the fitted concentration of half-maximal effect; nearly all actives have a fitted effect of over 65% in size
Target sequence (P08659 whole entry, looked up): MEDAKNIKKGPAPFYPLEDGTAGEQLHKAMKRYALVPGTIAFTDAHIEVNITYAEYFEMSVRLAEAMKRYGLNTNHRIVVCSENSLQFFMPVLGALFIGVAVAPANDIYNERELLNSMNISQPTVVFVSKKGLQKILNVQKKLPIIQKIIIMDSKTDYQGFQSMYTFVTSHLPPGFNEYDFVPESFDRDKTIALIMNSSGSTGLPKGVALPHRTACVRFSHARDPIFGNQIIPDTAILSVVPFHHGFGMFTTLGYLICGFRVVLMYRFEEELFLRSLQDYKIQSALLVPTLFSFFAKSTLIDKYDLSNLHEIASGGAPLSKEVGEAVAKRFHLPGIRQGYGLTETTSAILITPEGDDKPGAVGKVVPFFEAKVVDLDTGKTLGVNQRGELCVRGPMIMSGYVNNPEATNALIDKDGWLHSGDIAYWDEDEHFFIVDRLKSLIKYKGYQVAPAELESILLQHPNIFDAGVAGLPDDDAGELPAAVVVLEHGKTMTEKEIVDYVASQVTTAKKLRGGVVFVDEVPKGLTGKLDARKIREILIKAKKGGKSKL
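Luminescence read by CCD imaging after purified firefly luciferase (10nM final) was added to substrate buffer holding 10uM D-luciferin and 10uM ATP, pH 7.5, pre-dosed with compound.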
SNCA expr inh – Primary qHTS assay for inhibitors of alpha-synuclein gene (SNCA) expression; Potency, µM (doses to about 57.2 µM), for inactives: at the highest dose activity change, negative = inhibition, actives largely listed as inhibitors; HEK-293 SNCA-luciferase knock-in, luminescence, 24 h; hit rate 0.17% among 140,000; AID 1671194, 2021;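 note: potency is the fitted concentration of half-maximal effect; plate controls were DMSO cells for no effect and cell-free wells for full effect; nearly all actives have a fitted effect of over 45% in size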
Starred values were filed as active, the others as inactive; i = inactive; ? = inconclusive; nt = not tested or not shown; [ ] = another dose, or the depositor's remark. In the library only some 7.3% were active in any assay of this set; here they are far more common. Unless noted, calls come from the whole dose curve; as a rule, active = well fitted curve in the direction sought with a large enough effect; inconclusive = small, poorly fitted or top-dose-only effect, or another doubt; inactive = no such curve, though single readings can be large; an effect the other way counts as inactive or inconclusive. Unless noted, % is set by controls: 0 for no effect and ±100 for the full control effect.

SMILES	IP6K1 inhibitor	HEK cytotox	NIH3T3 tox	SNCA viab count	Luciferase inh	SNCA expr inh
Cc1cc(C(=O)NC2CCCC2)c2c(C3CCNCC3)noc2n1	-0.5	i	i	-1.8%	nt	6.5%
O=C(NC1CCCCC1)N1C[C@@H]2C[C@H](C1)c1c(-c3ccc4ccccc4c3)ccc(=O)n1C2	-3.3	?	?	-19.7%	i	-6.4%
COc1ccc(CNC(=O)CNC(=O)c2cccc(-c3ccc(SC)cc3)c2)cc1OC	-3.3	31.6µM*	?	-26.0%	nt	12.5%
COCCNC(=O)c1cc(-c2ccc(C)cc2)c2nncn2n1	11.1	-7.1%[172 µM]	?	-25.7%[87.6 µM]	nt	8.7%[87.6 µM]
FC(F)(F)c1ccc(CN2CC[C@H](c3nc4ccccc4[nH]3)C2)cc1	1.9	35.5µM*	28.2µM*	-13.6%[87.6 µM]	i	-25.8%[87.6 µM]
CNC(=O)[C@@H]1C[C@@H](n2cc(CNC(=O)Nc3ccc(Cl)cc3C)nn2)CN1	28.5	35.5µM*	i	2.2%	i	-4.5%
Cc1cccc(-c2cccc(CN3CCC(NC(=O)c4ccc(Cl)nc4)CC3)c2)c1	-2.1	14.1µM*	17.8µM*	-8.1%	nt	-27.5%
CC[C@H]1CN(C(=O)N2CCOCC2)CC[C@H]1CC(=O)Nc1nccs1	-2.2	?	50.1µM*	1.5%[87.6 µM]	i	-1.3%[87.6 µM]
O=C(c1ccc(Cl)cc1)N1CC2(CCCN(Cc3cccnc3)C2)Cc2ccccc21 (configuration not stated)	-7.2	39.8µM*	?	?	nt	?
CC(C)(C)c1cc(C(=O)N2CCCC2)nn2cccc12	20.7	?	28.2µM*	1.5%[87.6 µM]	nt	12.7%[87.6 µM]
Cc1ccc(OCC(=O)NCC2CCCCC(=O)N2)cc1 (configuration not stated)	9.2	i	-2.8%	7.8%	i	11.8%
Clc1ccccc1C1(c2ccnc(NC3CC3)n2)CCNCC1	7.5	?	?	-11.8%	i	-1.8%
O=C(NCc1cccs1)c1cc(-c2cccnc2)c2nncn2n1	12.8	-4.9%	?	-0.6%	nt	7.1%
Cc1cc(C)c(CNC(=O)c2nc(-c3ccc(F)cc3)cc3c2ccn3C(C)C)c(=O)[nH]1	-8.4	50.1µM*	44.7µM*	-18.5%[87.6 µM]	i	?
Cn1cc(CN2CCNc3cnc(-c4ccccc4)cc3C2)cn1	-21.4	?	31.6µM*	-7.4%[87.6 µM]	i	-28.1%[87.6 µM]
C[S+](=O)([O-])c1ccc(-c2cc(C(=O)N3CCC(C#N)CC3)nn3cccc23)cc1	4.7	?	-15.7%	-3.0%	nt	5.2%
CC(C)NC(=O)C1CCCN(Cc2cccc(-c3ccc(F)cc3F)c2)C1 (configuration not stated)	13.6	35.5µM*	?	21.7%	nt	3.4%
COc1ccc(-c2cc(CC3(NCc4ccc(C)o4)COC3)no2)cc1	-6.1	?	?	-18.4%[87.6 µM]	i	-16.5%[87.6 µM]
CC(C)Cn1c(=O)c(C(=O)NCC(F)F)nc2cccnc21	8.1	-6.9%[172 µM]	-24.1%[138 µM]	-11.4%[87.6 µM]	nt	13.4%[87.6 µM]
CCn1ccc(C(=O)N2CCC(n3c(C)cnc3C3CCC3)C2)n1 (configuration not stated)	9.5	2.5%	-1.9%	0.2%	nt	19.0%
CC1=C[C@@H](CNC(=O)c2ccccc2)[C@H](C(C)C)C[C@H]1Cc1nc2ccccc2n1C	8.5	25.1µM*	31.6µM*	11.2µM*	i	?
COc1cccc(CC(=O)N2CCCn3nc(C)c(-c4ccccc4Oc4ccccc4)c32)c1	8.0	44.7µM*	?	-27.9%	i	-27.1%
COC(=O)c1cccc(NC(=S)N[C@@H]2C=C[C@@H](c3c(C)nn(-c4ccc(C(C)C)cc4)c3C)C2)c1	-1.4	?	?	-13.1%	12.6µM*	78.1%
COCCn1nc2n(c1=O)CCN(Cc1ccc3cc[nH]c3c1)CC2	-2.5	0.0%	-12.4%	17.6%	i	1.4%
O=C(Nc1cccc(Br)c1)C1CCN(c2cc(C(F)(F)F)ncn2)CC1	8.2	44.7µM*	?	-23.2%	i	-38.5%
SMILES	IP6K1 inhibitor	HEK cytotox	NIH3T3 tox	SNCA viab count	Luciferase inh	SNCA expr inh
CC1=C[C@@H](CN2CCC(CO)CC2)[C@H](C(C)C)C[C@H]1Cc1nnc(-c2cccnc2)o1	-9.5	?	-29.5%[174 µM]	-6.2%[87.6 µM]	i	-3.1%[87.6 µM]
Oc1ccc(-c2nc(C3CC3)nc3c2CN(CC2CCCCC2)CC3)cc1	9.2	79.4µM*	?	-1.2%	i	10.7%
CCOc1ncccc1C(=O)N1CCc2[nH]nc(-c3cccc(F)c3)c2C1	8.9	-24.6%	-29.0%	-15.7%	i	5.1%
Cc1ccc(-c2cccc(CN3CCCC3C(=O)NCC(C)C)c2)cc1Cl (configuration not stated)	1.9	39.8µM*	35.5µM*	nt	nt	nt
COc1cccc(CNC(=O)CNC(=O)c2cccc(-c3ccc(C(F)(F)F)cc3)c2)c1	-15.1	22.4µM*	?	?	nt	-16.7%
O=C1NC(=NC2CCCCC2)C2(CCN(Cc3ccsc3)C2)N1c1cccnc1 (configuration not stated)	-16.5	0.1%	?	-2.6%	nt	7.1%
CN1CC2(CCN(Cc3ccc(-c4ccc(Cl)cc4)o3)C2)OC1=O (configuration not stated)	6.8	?	?	0.3%	i	-6.5%
CCc1cccc(Nc2nc(-c3ccc(OC)c(OC)c3)no2)c1	16.9	?	?	-4.5%	?	17.6%
COc1ccc(-c2noc(-c3ncn4c3COC(c3ccc(F)cc3)C4)n2)c(OC)c1 (configuration not stated)	9.3	35.5µM*	31.6µM*	?	i	?
COCCn1c2c([n+](Cc3cnccn3)c1C)C(=O)c1ccccc1C2=O	nt	nt	nt	0.0764µM*	nt	0.0961µM*
CC1=C[C@@H](CN2CCC[C@H]2CO)[C@H](C(C)C)C[C@H]1Cc1nnc(-c2ccc(N(C)C)cc2)o1	29.9	44.7µM*	39.8µM*	-27.1%	i	-28.4%
Cc1ccc(C(=O)N2CCC(N3C(=O)c4c(c(C)nn4-c4ccccc4)C3C)C2)cc1 (configuration not stated)	2.6	?	?	nt	nt	nt
COc1ccc(CN2CCN3C(=O)N(Cc4ccc(C)cc4)C[C@H]3C2)cn1	6.1	?	-14.9%[138 µM]	1.6%[87.6 µM]	i	19.0%[87.6 µM]
COc1ccc(NC(=O)N2Cc3[nH]cnc3C[C@H]2c2nc(-c3ccc(C(F)(F)F)cc3)no2)cc1	10.1	?	?	-5.4%	?	17.6%
CN1CCN(C(=O)c2cn3cc(-c4cccnc4)sc3n2)CC1	-2.2	-0.2%[172 µM]	i	9.0%[87.6 µM]	nt	21.4%[87.6 µM]
Cc1nn(-c2ccc(C(F)(F)F)cc2)c(C)c1[C@@H]1C=C[C@@H](NC(=O)C2CCCCC2)C1	-0.1	?	?	-11.5%[87.6 µM]	i	46.0%[87.6 µM]
